Drawing on ChEMBL document CHEMBL1961873, “Compounds: GSK PKIS; Assays: Nanosyn kinase panel” (2012), this text covers inhibition for 7 compounds.

Assay [1] concerns the target High affinity nerve growth factor receptor (Homo sapiens) (UniProt P04629). To be noted: at 1 µM.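 Further: each value is the mean percent inhibition of TRKA.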
For assay [2], the target named is BDNF/NT-3 growth factors receptor (Homo sapiens) (UniProt Q16620). The note with it: at 0.1 µM.
The target is the same in assay [3]. To be noted: at 1 µM.
Assay [4] has as its target NT-3 growth factor receptor (Homo sapiens) (UniProt Q16288). To be noted: at 0.1 µM.
Assay [5] has the same target. To be noted: at 1 µM.
Assay [6] has as its target T1, Tyrosine-protein kinase TXK (Homo sapiens) (UniProt P42681).
T1 sequence (whole entry): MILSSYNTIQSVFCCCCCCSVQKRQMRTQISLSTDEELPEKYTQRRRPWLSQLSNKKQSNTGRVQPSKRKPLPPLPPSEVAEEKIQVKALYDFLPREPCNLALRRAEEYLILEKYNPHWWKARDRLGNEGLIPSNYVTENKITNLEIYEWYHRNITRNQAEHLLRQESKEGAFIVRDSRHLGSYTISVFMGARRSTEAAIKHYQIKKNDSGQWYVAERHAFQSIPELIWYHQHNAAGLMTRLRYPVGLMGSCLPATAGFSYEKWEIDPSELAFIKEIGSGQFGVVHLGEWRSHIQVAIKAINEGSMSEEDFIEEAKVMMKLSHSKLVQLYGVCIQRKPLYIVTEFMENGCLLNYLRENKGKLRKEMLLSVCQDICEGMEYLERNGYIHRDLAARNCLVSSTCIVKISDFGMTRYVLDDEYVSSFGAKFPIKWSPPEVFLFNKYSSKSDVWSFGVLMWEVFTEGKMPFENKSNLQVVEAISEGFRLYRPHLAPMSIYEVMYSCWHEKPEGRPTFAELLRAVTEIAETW
To be noted: at 0.1 µM.

Assay [7] addresses T1, Tyrosine-protein kinase TXK (Homo sapiens). To be noted: at 1 µM.
In assay [8] the target is Non-receptor tyrosine-protein kinase TYK2 (Homo sapiens) (UniProt P29597). The note with it: at 0.1 µM.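 Further: each value is a mean of the inhibition readings.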
The target of assay [9] is T2, Dual specificity protein kinase TTK (Homo sapiens) (UniProt P33981).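 Further: reported figures are mean TTK inhibition at 1 µM.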
T2 sequence (whole entry): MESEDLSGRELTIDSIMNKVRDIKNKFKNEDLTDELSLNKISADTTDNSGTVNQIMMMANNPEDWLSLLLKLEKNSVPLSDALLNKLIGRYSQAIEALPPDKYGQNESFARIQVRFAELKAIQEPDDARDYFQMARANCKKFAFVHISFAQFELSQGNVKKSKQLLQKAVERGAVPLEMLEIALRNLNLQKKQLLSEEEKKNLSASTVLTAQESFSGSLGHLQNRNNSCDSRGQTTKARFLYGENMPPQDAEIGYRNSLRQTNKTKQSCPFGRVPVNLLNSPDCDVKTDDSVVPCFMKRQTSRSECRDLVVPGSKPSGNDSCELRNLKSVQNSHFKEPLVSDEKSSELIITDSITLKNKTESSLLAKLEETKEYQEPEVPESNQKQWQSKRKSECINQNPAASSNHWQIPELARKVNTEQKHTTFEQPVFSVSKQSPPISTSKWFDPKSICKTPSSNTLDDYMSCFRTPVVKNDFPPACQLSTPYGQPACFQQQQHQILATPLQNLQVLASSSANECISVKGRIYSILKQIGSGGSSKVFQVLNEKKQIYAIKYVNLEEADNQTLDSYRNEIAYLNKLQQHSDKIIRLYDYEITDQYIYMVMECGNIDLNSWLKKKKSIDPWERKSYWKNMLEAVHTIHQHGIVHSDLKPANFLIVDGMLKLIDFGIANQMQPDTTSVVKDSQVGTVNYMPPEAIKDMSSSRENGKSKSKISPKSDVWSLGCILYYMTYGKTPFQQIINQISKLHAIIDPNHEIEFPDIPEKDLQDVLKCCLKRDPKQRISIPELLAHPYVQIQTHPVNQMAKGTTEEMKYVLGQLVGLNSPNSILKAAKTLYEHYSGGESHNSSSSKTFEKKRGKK
To be noted: at 1 µM.

In assay [10] the target is T3, Aurora kinase A (Homo sapiens) (UniProt O14965).
T3 sequence (whole entry): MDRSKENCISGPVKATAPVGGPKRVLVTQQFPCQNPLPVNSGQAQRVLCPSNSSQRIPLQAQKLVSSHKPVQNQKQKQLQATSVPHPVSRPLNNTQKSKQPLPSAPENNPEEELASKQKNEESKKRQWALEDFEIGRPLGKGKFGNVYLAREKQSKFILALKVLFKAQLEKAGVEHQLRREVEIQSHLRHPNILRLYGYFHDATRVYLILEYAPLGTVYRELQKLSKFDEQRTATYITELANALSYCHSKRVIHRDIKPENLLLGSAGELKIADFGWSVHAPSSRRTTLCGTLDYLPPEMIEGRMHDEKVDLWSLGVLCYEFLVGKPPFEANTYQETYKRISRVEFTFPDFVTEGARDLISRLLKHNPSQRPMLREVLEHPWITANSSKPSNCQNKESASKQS
To be noted: at 0.1 µM.

The target of assay [11] is T3, Aurora kinase A (Homo sapiens). The note with it: at 1 µM.
Assay [12] concerns the target Aurora kinase B (Homo sapiens) (UniProt Q96GD4). The note with it: at 0.1 µM.
For assay [13] the target is unchanged. The note with it: at 1 µM.
In assay [14] the target is T4, Aurora kinase C (Homo sapiens) (UniProt Q9UQB9).
T4 sequence (whole entry): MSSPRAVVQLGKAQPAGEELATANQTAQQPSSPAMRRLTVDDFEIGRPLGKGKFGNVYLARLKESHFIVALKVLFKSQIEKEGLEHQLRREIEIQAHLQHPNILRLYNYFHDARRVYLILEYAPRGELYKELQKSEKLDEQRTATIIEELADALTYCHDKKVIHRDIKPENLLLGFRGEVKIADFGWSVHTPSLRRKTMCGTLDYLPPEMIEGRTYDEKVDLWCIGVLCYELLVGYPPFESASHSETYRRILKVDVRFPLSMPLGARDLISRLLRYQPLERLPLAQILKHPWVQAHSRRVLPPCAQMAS
The note with it: at 0.1 µM.

Assay [15] has as its target T4, Aurora kinase C (Homo sapiens). To be noted: at 1 µM.
Assay [16] has as its target Serine/threonine-protein kinase 10 (Homo sapiens) (UniProt O94804). The note with it: at 0.1 µM.
The target is the same in assay [17]. The note with it: at 1 µM.
Assay [18] has as its target T5, Mitogen-activated protein kinase kinase kinase kinase 2 (Homo sapiens) (UniProt Q12851).
T5 sequence (whole entry): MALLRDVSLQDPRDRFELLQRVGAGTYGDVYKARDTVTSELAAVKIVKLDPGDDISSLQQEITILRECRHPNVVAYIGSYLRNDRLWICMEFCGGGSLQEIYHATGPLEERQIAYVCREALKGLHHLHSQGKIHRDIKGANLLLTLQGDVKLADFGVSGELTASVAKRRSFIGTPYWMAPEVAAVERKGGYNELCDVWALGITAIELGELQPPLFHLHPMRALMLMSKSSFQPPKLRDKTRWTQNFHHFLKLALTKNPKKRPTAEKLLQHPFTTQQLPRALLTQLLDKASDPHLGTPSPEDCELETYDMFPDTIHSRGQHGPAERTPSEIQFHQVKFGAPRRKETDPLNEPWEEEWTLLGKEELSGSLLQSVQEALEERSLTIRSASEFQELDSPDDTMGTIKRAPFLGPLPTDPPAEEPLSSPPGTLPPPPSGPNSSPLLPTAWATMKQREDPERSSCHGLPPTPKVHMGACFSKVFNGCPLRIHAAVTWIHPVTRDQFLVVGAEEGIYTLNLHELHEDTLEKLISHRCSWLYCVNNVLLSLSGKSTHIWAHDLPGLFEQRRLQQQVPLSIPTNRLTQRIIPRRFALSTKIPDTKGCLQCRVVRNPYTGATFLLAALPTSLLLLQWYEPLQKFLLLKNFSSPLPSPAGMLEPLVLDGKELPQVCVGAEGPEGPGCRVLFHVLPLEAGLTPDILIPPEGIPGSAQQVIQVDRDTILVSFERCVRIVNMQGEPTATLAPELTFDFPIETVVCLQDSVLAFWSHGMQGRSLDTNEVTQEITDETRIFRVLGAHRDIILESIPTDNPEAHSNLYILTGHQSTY
To be noted: at 0.1 µM.

For assay [19], the target named is T5, Mitogen-activated protein kinase kinase kinase kinase 2 (Homo sapiens). To be noted: at 1 µM.
Assay [20] concerns the target Mitogen-activated protein kinase kinase kinase kinase 4 (Homo sapiens) (UniProt O95819). The note with it: at 0.1 µM.

Molecules are shown by their SMILES.

Sequence of Mitogen-activated protein kinase kinase kinase kinase 4 (Homo sapiens) (O95819 2-1239 limits assumed): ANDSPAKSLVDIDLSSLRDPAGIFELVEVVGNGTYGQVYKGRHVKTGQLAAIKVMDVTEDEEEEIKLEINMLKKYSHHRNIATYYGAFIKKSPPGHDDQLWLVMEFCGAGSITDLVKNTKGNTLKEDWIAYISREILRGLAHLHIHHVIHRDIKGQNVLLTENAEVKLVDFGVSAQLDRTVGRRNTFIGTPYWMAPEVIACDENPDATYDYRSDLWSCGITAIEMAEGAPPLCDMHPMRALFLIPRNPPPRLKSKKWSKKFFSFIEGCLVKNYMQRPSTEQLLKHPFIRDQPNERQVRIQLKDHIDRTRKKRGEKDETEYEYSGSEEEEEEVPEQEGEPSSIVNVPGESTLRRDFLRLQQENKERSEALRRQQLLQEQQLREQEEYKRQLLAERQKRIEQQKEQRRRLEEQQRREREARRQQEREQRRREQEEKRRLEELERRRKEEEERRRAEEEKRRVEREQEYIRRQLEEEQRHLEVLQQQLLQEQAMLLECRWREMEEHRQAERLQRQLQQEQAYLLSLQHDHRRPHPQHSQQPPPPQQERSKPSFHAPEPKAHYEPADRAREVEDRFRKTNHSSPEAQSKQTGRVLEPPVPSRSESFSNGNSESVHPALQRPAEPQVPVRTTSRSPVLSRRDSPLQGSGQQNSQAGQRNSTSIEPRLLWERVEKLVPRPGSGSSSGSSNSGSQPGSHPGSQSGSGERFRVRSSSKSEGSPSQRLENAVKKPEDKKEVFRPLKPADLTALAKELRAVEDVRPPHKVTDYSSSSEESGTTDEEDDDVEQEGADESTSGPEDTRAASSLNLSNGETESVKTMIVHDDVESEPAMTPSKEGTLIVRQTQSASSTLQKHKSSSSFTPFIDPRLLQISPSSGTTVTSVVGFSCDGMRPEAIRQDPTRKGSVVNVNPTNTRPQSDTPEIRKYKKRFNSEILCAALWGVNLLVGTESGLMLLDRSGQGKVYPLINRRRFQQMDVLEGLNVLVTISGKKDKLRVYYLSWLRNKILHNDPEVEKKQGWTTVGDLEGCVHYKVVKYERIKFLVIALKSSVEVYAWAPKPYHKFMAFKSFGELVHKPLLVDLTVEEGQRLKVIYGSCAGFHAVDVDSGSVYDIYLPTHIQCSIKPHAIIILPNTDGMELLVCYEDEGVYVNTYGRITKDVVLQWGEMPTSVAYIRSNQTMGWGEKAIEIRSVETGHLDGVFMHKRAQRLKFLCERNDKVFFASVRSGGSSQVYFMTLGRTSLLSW
Sequence of High affinity nerve growth factor receptor (Homo sapiens) (P04629 33-796 limits assumed): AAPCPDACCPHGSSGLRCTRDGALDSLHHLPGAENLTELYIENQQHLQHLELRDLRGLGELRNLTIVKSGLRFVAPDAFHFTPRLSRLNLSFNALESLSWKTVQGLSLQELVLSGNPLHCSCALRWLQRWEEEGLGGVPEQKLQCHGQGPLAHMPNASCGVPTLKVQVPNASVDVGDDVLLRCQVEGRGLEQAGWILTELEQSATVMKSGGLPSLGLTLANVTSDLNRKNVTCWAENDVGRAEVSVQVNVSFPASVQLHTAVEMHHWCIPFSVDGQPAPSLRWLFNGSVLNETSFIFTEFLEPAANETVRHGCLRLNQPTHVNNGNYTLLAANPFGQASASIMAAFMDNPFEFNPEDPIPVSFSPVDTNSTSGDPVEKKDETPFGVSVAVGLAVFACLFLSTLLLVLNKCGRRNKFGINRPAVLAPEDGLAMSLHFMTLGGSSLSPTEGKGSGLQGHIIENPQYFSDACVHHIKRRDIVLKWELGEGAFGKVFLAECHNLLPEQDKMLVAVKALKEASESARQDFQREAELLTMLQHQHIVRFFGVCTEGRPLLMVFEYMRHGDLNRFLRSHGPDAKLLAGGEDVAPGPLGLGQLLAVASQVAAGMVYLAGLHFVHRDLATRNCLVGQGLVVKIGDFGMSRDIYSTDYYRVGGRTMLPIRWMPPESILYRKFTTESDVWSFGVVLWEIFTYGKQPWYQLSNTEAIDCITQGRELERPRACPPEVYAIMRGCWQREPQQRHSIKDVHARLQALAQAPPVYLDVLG
Sequence of Serine/threonine-protein kinase 10 (Homo sapiens) (O94804 whole entry, looked up): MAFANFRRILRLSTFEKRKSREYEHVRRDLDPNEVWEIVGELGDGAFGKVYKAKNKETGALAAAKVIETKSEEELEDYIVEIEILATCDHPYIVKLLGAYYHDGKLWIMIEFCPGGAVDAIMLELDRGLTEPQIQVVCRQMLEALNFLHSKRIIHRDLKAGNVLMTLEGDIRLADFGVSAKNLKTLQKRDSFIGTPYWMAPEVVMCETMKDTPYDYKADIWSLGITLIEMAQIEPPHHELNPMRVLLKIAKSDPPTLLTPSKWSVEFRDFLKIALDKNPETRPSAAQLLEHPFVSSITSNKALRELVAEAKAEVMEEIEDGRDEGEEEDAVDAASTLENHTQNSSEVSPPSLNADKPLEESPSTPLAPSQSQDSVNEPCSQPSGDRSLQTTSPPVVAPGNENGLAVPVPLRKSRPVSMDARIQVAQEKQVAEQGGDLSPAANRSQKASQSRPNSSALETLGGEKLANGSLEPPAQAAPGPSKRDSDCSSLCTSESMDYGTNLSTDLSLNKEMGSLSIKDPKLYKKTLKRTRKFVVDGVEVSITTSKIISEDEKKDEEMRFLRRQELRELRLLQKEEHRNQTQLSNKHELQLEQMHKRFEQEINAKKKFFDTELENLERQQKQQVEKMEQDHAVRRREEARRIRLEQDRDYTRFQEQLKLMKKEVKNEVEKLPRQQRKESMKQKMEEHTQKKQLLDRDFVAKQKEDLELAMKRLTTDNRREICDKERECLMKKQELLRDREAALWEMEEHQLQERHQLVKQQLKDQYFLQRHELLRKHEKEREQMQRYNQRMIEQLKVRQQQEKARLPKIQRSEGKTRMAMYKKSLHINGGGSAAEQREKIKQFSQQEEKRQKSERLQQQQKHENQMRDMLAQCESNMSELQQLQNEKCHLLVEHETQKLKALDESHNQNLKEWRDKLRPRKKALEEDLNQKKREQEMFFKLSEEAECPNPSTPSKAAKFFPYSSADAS
Sequence of NT-3 growth factor receptor (Homo sapiens) (Q16288 32-839 limits assumed): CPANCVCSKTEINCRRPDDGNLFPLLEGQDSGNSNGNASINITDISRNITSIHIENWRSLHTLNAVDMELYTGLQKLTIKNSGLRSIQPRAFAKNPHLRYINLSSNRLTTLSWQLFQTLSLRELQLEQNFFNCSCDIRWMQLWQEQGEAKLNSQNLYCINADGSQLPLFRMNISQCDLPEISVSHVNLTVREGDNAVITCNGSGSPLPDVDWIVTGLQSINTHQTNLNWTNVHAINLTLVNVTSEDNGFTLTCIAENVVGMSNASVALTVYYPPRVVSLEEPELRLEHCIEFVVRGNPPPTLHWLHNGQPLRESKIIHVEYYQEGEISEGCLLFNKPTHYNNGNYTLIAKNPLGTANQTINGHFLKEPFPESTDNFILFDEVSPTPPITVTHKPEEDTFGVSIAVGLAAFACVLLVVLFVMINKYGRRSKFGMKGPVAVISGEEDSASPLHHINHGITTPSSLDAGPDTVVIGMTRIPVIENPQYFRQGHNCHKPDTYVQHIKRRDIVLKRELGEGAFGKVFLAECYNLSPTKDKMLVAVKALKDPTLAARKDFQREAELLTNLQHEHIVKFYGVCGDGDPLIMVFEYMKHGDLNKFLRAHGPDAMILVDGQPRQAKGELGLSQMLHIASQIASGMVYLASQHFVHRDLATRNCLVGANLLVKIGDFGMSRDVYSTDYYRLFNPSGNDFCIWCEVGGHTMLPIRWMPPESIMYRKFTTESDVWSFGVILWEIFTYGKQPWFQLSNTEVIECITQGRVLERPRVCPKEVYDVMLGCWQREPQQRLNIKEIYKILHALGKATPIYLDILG
Sequence of Aurora kinase B (Homo sapiens) (Q96GD4 whole entry): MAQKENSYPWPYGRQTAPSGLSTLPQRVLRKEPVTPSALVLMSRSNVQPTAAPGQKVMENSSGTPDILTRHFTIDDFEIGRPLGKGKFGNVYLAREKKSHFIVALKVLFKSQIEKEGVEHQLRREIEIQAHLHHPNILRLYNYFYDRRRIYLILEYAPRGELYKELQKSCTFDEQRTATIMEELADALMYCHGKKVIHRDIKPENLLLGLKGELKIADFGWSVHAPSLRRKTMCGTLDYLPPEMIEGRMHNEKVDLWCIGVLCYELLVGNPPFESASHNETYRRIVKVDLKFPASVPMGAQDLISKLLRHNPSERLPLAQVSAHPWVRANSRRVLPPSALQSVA
Sequence of BDNF/NT-3 growth factors receptor (Homo sapiens) (Q16620 32-822 limits assumed): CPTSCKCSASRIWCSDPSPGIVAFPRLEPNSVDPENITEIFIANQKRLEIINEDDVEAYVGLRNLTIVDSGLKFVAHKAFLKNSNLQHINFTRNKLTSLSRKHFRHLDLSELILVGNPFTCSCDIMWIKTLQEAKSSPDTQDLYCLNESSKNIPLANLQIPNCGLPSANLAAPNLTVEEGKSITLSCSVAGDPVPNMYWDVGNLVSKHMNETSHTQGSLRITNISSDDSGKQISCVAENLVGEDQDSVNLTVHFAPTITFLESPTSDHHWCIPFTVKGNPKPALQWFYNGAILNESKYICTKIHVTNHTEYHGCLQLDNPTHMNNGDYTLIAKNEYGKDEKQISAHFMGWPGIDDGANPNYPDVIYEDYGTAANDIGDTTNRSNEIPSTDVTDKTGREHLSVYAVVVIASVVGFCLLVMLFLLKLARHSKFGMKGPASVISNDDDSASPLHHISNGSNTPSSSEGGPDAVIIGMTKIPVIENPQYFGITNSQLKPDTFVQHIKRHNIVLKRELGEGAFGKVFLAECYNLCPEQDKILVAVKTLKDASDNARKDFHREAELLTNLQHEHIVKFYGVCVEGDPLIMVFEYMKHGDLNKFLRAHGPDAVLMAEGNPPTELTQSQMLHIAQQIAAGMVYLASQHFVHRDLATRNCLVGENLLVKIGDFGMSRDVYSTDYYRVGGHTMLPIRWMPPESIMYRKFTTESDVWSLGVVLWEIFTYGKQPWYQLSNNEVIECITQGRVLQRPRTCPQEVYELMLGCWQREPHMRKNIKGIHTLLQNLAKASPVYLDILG

For the compound `c1ccc(-c2nc3n(c2-c2ccc4c(c2)OCO4)CCC3)nc1`, the inhibition in assay [1] was 2.69%; in assay [2] it was -0.27%; in assay [3], 2.27%; in [4], -0.01%; in [5] it was 3.2%; in assay [6] it was 1.77%. The inhibition in [7] is 1.77%; in [8], -1.06%; in [9] it was 0.07%; in [10] it was 0.45%; in assay [11], 2.32%; in [12] it was 1.52%. In addition, the inhibition in assay [13] was 2.28%; in assay [14], 0.37%; in [15], -3.23%; in [16], -0.05%; in [17], 3.42%; in [18] it was 2.19%. Moreover, the inhibition came to 2.78% in [19] and 2.84% in assay [20].
For `O=C(Nc1n[nH]c2cc(-c3ccc(F)cc3)ccc12)C1CC1`, the inhibition amounted to 4.23% in assay [1]; 2.53% in assay [2]; 5.87% in assay [3]; 2.91% in [4]; 7.26% in assay [5]; 2.11% in assay [6]. For the same compound, the inhibition in assay [7] is 3.11%; in [8], -5.76%; in assay [9] it was 3.14%; in assay [10] it was 2.98%; in [11], 12.8%; in [12], 2.7%. The inhibition in assay [13] was 6.25%; in [14], 0.6%; in assay [15], 6.95%; in assay [16], 3.84%; in assay [17], 8.91%; in assay [18] it was 1.48%. Moreover, the inhibition in [19] is 5.08%; in assay [20], 20.1%.
In the case of `CNC(=O)c1cc(-c2ccc(F)cc2)cc(-c2ccc(S(=O)(=O)N3CCCC3)cc2)c1N`, the inhibition in [1] was 2.94%; in [2] it was 2.22%; in assay [3], 2.48%; in assay [4], 2.53%; in [5] it was 2.33%; in assay [6] it was 2.21%. The inhibition in assay [7] is 2.22%; in assay [8] it was -3.89%; in assay [9], 3.8%; in assay [10], 0.79%; in assay [11], 0.86%; in assay [12], 2.91%. For the same compound, the inhibition in assay [13] is 3.09%; in [14], -0.67%; in [15], 1.97%; in assay [16], 2.49%; in [17], 4.92%; in assay [18] it was 1%. Besides, the inhibition in assay [19] came to 0.67%; in [20] it was 3.33%.
In the case of `N#Cc1c(NC(=O)CN2CCOCC2)sc2c1CCCC2`, the inhibition in assay [1] stood at 0.84%; in assay [2] it was 2.29%; in [3], 4.03%; in assay [4], 2.17%; in assay [5], 2.8%; in [6], 2.2%. The inhibition in [7] was 3.56%; in assay [8], -1.25%; in assay [9], 12.8%; in assay [10], 2.73%; in assay [11] it was 8.53%; in assay [12], 4.66%. The inhibition in assay [13] was 10.7%; in assay [14], 2.31%; in [15], -1.84%; in assay [16], 5.94%; in assay [17], 6.99%; in assay [18], 1.71%. The values for the inhibition in assay [19] and in [20] were 2.67% and 10.5%, respectively.
For `CNC(=O)c1cncc(/C=C/c2ccccc2Cl)c1`, the inhibition is -0.75% in assay [1]; -1.43% in assay [2]; 2.71% in assay [3]; -1.83% in [4]; 3.94% in assay [5]; 4.15% in [6]. The inhibition is 16% in assay [7]; 2.63% in [8]; 5.89% in assay [9]; 1.14% in assay [10]; 12% in assay [11]; 2.57% in assay [12]. Besides, the inhibition is 7.3% in [13]; 5.27% in assay [14]; -3.84% in assay [15]; 3.92% in assay [16]; 8.22% in assay [17]; 1.8% in assay [18]. Also, the inhibition amounted to 2.04% in assay [19] and 2.52% in assay [20].
For `COc1cc(N2CCN(C(C)C)CC2)ccc1Nc1nc(Nc2ccc(F)cc2C(N)=O)c2cc[nH]c2n1`, the inhibition in [1] was 4.26%; in assay [2], -0.6%; in assay [3], 3.09%; in [4], -0.87%; in assay [5], -0.43%; in assay [6] it was 8.7%. The inhibition in [7] is 5.7%; in assay [8], -1.63%; in [9], 85.6%; in [10], 2.91%; in [11] it was 4.58%; in assay [12], 2.99%. Also, the inhibition in assay [13] is 2.23%; in assay [14], 0.8%; in assay [15], 2.67%; in assay [16], 3.31%; in [17], 11.8%; in assay [18], 4.5%. The inhibition in assay [19] was 31.1%; in assay [20], 18.1%.
Regarding `CC(C)COC(=O)c1ccc2c(c1)/C(=C/Nc1ccc(S(N)(=O)=O)cc1)C(=O)N2`, the inhibition in [1] was found to be 30.4%; in [2] it was 6.02%; in assay [3] it was 40.2%; in assay [4] it was 8.8%; in assay [5] it was 48.5%; in [6] it was 1.73%. Moreover, the inhibition in [7] worked out at 4.75%; in assay [8] it was 3.35%; in assay [9], 70.1%; in [10], 3.84%; in [11], 61%; in assay [12], 6.97%. Moreover, the inhibition in assay [13] was 48%; in assay [14], 4.05%; in [15], 82.9%; in [16], -1.08%; in assay [17], 12.6%; in assay [18], 2.95%. Besides, the figures for the inhibition in [19] and in [20] were 14.3% and 14.5%, respectively.

In general, inhibition refers to the drop in the measured response relative to a control, in per cent.
